This excerpt belongs to a sample that is enriched for hits.
Methyltransferases: Primary Screen for Target Class Profiling of Small Molecule Inhibitors of Methyltransferases. purified enzyme, MTase-Glo SAH luminescence; hits give low values. calls only at 40 µM. 3.9% of 25,000 active. AID 1745853, 2022; call rule not given here
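Each enzyme was reacted with SAM and its substrate, with compounds tested once at 40 uM; SAH formed was read by MTase-Glo luminescence.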
Large screens that a line does not name were inactive.

CCOC(=O)c1cc2n(n1)CC(C)(C(=O)NCc1ccccc1)N(c1cc(C)cc(C)c1)C2=O (stereo unspecified)	none
Cc1ccc(C)c(C(=O)Cn2nc3n(C(C)C)c(=O)c4ccc(C(=O)NCC(C)C)cc4n3c2=O)c1	none
O=c1[nH]c2ccc(S(=O)(=O)NCc3cccnc3)cc2[nH]1	none
CC(C)(C)c1cc2n(n1)CC(C)(C(=O)NC1CCCCC1)N(Cc1cccc(F)c1)C2=O (stereo unspecified)	none
O=C(O)CCc1ccc(NCc2cccc3c2CCCN3CCOc2ccccc2)cc1F	Methyltransferases active
CCC(C)NC(=O)c1ccc2c(=O)n(C3CC3)c3nn(CC(=O)Nc4ccccc4)c(=O)n3c2c1 (stereo unspecified)	none
COCCOc1ccc2c(c1)ncn2-c1ccc2cccc(N3CCC(N)CC3)c2n1	Methyltransferases active
Cn1c2c(c3ccccc31)C(C(=O)NCc1ccc(F)cc1)N(Cc1ccc(Cl)cc1)C(=O)CS2 (stereo unspecified)	none
O=C(Nc1ccccc1)N1Cc2c(sc3c2CCCC3)-n2cccc2C1c1ccccc1 (stereo unspecified)	none
CNC(=O)CCn1ccc2cc(S(=O)(=O)N3CCC(C)CC3)ccc21	none
CC1CCC(NC(=O)C2(C)Cn3c(cc4occc43)C(=O)N2Cc2ccccc2Br)CC1 (stereo unspecified)	none
C=Cc1ccc(Cn2nc3n(Cc4ccc(C)cc4)c(=O)c4ccc(C(=O)NC(C)C)cc4n3c2=O)cc1	none
COc1ccc(NC(=O)CSc2nnc3n(CC(C)C)c(=O)c4cc(F)ccc4n23)cc1OC	none
CC1(C(=O)NC2CCCCCC2)Cn2c(cc3sccc32)C(=O)N1Cc1ccccc1F (stereo unspecified)	none
COc1cc2c(CCNC(C)=O)c[nH]c2cc1O	Methyltransferases active
Cn1c(=O)n(C)c2cc(S(=O)(=O)N3CCN(C4CCCCC4)CC3)ccc21	Methyltransferases active
CCCn1c(=O)c2cc(F)ccc2n2c(SCc3ccc(Cl)cc3)nnc12	none
COc1ccc(CNC(=O)c2ccc3c(=O)nc4c(-c5ccccc5F)n[nH]n4c3c2)cc1	none
Cc1ccc(N2C(=O)c3cc4sccc4n3CC2(C)C(=O)NC2CCCCCC2)cc1 (stereo unspecified)	none
COc1cccc(N2CCN(C(=O)CCC[C@@H]3[C@H]4CCCN5CCC[C@@H](CN3C)[C@@H]45)CC2)c1	none
Cc1ccc(NC(=O)c2ncn3c2C(=O)N(C2CC2)C(C)(C(=O)NC2CCCC2)C3)c(Cl)c1 (stereo unspecified)	none
Cc1cccc(-c2n[nH]n3c2nc(=O)c2ccc(C(=O)NCc4ccc5c(c4)OCO5)cc23)c1	none
C=CCn1c(=O)c2ccc(C(=O)NC(C)CC)cc2n2c(=O)n(CC(=O)Nc3ccc(F)cc3)nc12 (stereo unspecified)	none
CC1(C(=O)NC2CCCCC2)Cn2c(ccc2-c2ccco2)C(=O)N1CCc1cccs1 (stereo unspecified)	none
O=S(=O)(Nc1cccc2c1CCCC2)c1ccc2[nH]c3c(c2c1)CCCC3	none
C=C1CC/C=C(/CO)C(=O)C[C@@H]2[C@@H]1C[C@@]2(C)COC(C)=O	Methyltransferases active
COC(=O)c1ncn2c1C(=O)N(c1ccc(C(C)C)cc1)C(C)(C(=O)NC1CCCCC1)C2 (stereo unspecified)	none
O=C(CCCn1nc(-c2ccccc2)c2ccccc21)N1CCN(c2ccccc2)CC1	none
CCN1CCN(c2ccc(Nc3ccc(-c4ccc(C(N)=O)cc4)n4ncnc34)cc2)CC1	Methyltransferases active
Cn1c(=O)c2ccc(C(=O)NC3CCCC3)cc2n2c(=O)n(CC(=O)NCc3ccc(Cl)cc3)nc12	none
CCCN(CCC)CCN1C(=O)c2cc3sc(CC)cc3n2CC1(C)C(=O)NC1CCCCC1 (stereo unspecified)	none
CN(C)c1ccc(NC(=O)NS(=O)(=O)c2ccc(Cl)cc2)cc1	Methyltransferases active
CCNC(=O)C(CC)n1ccc2cc(S(=O)(=O)N3CCCCC3)ccc21 (stereo unspecified)	none
CC(C)(C)NC(=O)Nc1cccc(Nc2ncc(F)c(NC(C)(C)CO)n2)c1	none
CCCn1c(=O)c2ccc(C(=O)NC(C)C)cc2n2c(=O)n(Cc3cccc(OC)c3)nc12	none
CCCn1c(=O)c2ccc(C(=O)NCC(C)C)cc2n2c(=O)n(Cc3cccc(Cl)c3)nc12	none
O=S(=O)(NCCn1c(-c2ccccc2)nc2ccccc21)c1ccc(F)c(F)c1	none
CN1C(=O)c2cc(C(=O)NCCCN3CCOCC3)nn2CC1(C)C(=O)NC1CCCCCC1 (stereo unspecified)	none
COc1ccccc1CCNC(=O)c1ncn2c1C(=O)N(C1CC1)C(C)(C(=O)NCc1ccc(F)cc1)C2 (stereo unspecified)	none
Cc1ccc(Cn2c(=O)c3ccccc3n3c(CCC(=O)N4CCN(c5ccc(Cl)cc5)CC4)nnc23)cc1	none
Cc1ccc(-n2ccnc2-c2cc3n(n2)CCNC3)cc1N1CCCC1=O	none
CC(C)CCN1C(=O)c2cc3ccccc3n2CC1(C)C(=O)NCc1ccccc1 (stereo unspecified)	none
Cc1cccc(-c2n[nH]n3c2nc(=O)c2ccc(C(=O)N4CCN(c5ccccc5)CC4)cc23)c1	none
CCOC(=O)c1cccc(NC(=O)c2cc3n(n2)CC(C)(C(=O)NC2CCCCC2)N(C)C3=O)c1 (stereo unspecified)	none
COc1ccc(-c2nnc(-c3ccccc3)o2)cc1S(=O)(=O)N1CCSCC1	none
